From PubChem
This is one part of a sample in which hits are shown more often than they occur.
p53 reactivator = re-activators of mutant p53. 320,000 compounds, 0.063% hits. H1299 p53-A138V BP100-luciferase reporter, luminescence, 24 h. Potency, µM (top dose mostly 92.2 µM), for the others: at the top dose activity change, positive = activation, hits mostly activators. AID 504706; further: potency means the concentration at half of the fitted maximal effect; % of control where 0% means no effect; nearly all actives have a fitted effect of over 45% in size
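H1299 (p53-null), stable ts p53-A138V + BP100-Luc; 1000 cells/well, Opti-MEM/10% FBS; cpd 4 pt, 1:5; 24 h, 37 deg C, 5% CO2; detection reagent 10 min RT; luminescence.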
ClpP mod = qHTS Assay for Activators of ClpP; purified B. subtilis ClpP, FRET peptide cleavage, 20 min; ATP-dependent Clp protease proteolytic subunit (Bacillus subtilis (strain 168)), P80244; 340,000 compounds, 1.9% hits; Potency, µM (top dose mostly 57.5 µM), for inactives: at the top dose activity change, negative = active; active means well fitted falling curve with a large enough effect; inconclusive means small, poorly fitted or top-dose-only effect; inactive means no such curve, though single readings can be large or run the other way; further: potency means the concentration at half of the fitted maximal effect; the source files actives as falling curves though it sought activators and does not explain the sign; nearly all actives have a fitted effect of over 65% in size
Target sequence (P80244 whole entry, looked up): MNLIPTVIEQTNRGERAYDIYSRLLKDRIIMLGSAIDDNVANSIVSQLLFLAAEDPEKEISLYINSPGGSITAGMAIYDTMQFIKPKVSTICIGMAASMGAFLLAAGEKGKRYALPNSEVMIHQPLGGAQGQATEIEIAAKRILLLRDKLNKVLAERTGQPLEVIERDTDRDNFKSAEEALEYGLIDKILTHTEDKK
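Buffer: 100 mM Tris/HCl pH8, 100 mM KCl, 0.05% low protease BSA, 2.5% glycerol, 0.01% Tween-20. ClpP 10 microg/mL final; 20 min RT; delta FRET normalized to ADEP and DMSO controls.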
Menin-MLL TR inh = menin-MLL binding inhibition, Texas Red mutant peptide; O00255; Menin + Texas Red MLL mutant peptide, fluorescence polarization; Potency, µM (highest dose often 61.6 µM), inactives show at the top dose FP activity change, negative = inhibition, hits mostly inhibitors; 270,000 compounds, 0.23% hits; active means well fitted inhibition curve with a large enough effect in the polarisation, with a control signal flat, not every such curve was filed as active; inconclusive means small, poorly fitted or top-dose-only effect, or effect the other way, or a change in a side signal; inactive means no such curve, though single readings can be large or run the other way; the % refers to the polarisation; further: potency means the concentration at half of the fitted maximal effect; % of control where 0% means no effect
MLL CXXC-DNA inh = inhibitors of human MLL CXXC domain-DNA interaction. MLL-CXXC / FITC-HOXA9 DNA fluorescence polarization. Potency, µM (series often up to 115 µM), for the others: at the top dose activity change, negative = inhibition, hits mostly inhibitors. 290,000 compounds, 0.037% hits. AID 2662; active means well fitted inhibition curve with a large enough effect in the polarisation, with a control signal flat, not every such curve was filed as active; inconclusive means small, poorly fitted or top-dose-only effect, or effect the other way, or a change in a side signal; inactive means no such curve, though single readings can be large or run the other way; the % refers to the polarisation; further: potency means the concentration at half of the fitted maximal effect
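Fluorescence polarization: 7 uM MLL-CXXC (stock) preincubated 5 min with compounds, then 50 nM fluorescein-HOX-A9 DNA (stock) added; 30 min ambient. Buffer 50 mM Tris-HCl pH 7.5, 50 mM NaCl, 1 mM DTT, 0.05% BSA.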
Menin-MLL FL inh = displaces fluorescein MLL peptide from human menin; Fluorescence polarization, fluorescein-MLL peptide displacement from menin; AID 1766; FP activity change, % at 61.4 µM; 290,000 tested, under 10 active; active means well fitted curve in the direction sought with a large enough effect in the polarisation, not every such curve was filed as active; inconclusive means small, poorly fitted or top-dose-only effect, or effect the other way, or a change in a side signal; inactive means no such curve, though single readings can be large or run the other way; the % refers to the polarisation; further: % of control where 0% means no effect
MLL CXXC Fl = inhibitors of human MLL CXXC domain-DNA interaction; 200 compounds, 70% hits; MLL CXXC-DNA binding, fluorescein FP; Potency, µM (highest dose often 345 µM), for inactives: at the highest dose activity change, negative = inhibition, actives largely listed as inhibitors; AID 624160; shares compounds with MLL CXXC-DNA inh; further: potency means the concentration at half of the fitted maximal effect; nearly all actives have a fitted effect of over 80% in size
MLL CXXC TxRed = MLL CXXC-DNA interaction inhibition, Texas Red FP | Potency, µM (top dose mostly 345 µM), inactives show top-dose activity change, negative = inhibition, most hits filed as inhibitors | MLL CXXC-DNA binding, Texas Red fluorescence polarization | 200 compounds, 40% hits | shares compounds with MLL CXXC-DNA inh; further: potency means the concentration at half of the fitted maximal effect; on the % scale 0 is the no-effect control and ±100 the full control effect; nearly all actives have a fitted effect of over 75% in size
MLL CXXC HTRF = disrupts human MLL CXXC domain binding to DNA by HTRF. shares compounds with MLL CXXC-DNA inh. MLL CXXC-DNA binding, HTRF, biochemical. Potency, µM (series often up to 172 µM), for the others: at the top dose activity change, negative = inhibition, actives largely listed as inhibitors. 210 compounds, 30% hits; further: on the % scale 0 is the no-effect control and ±100 the full control effect; nearly all actives have a fitted effect of over 80% in size
* marks the source's active call; other numbers are inactive results; ? = inconclusive; . = no result given; [ ] = another dose, or the depositor's remark. Unless noted, the call rests on the fitted dose curve; in most records, active means well fitted curve in the direction sought with a large enough effect; inconclusive means small, poorly fitted or top-dose-only effect, or another doubt; inactive means no such curve, though single readings can be large; an effect the other way counts as inactive or inconclusive.

SMILES	p53 reactivator	ClpP mod	Menin-MLL TR inh	MLL CXXC-DNA inh	Menin-MLL FL inh	MLL CXXC Fl	MLL CXXC TxRed	MLL CXXC HTRF
O=C(O)Cn1cc(/C=C2\C(=O)NC(=O)N(c3ccc(F)cc3)C2=O)c2ccccc21	16%	.	36%	?	?	?	89µM*	?
Cc1cc(OCC(=O)NCC(O)c2ccccc2)c2c3c(c(=O)oc2c1)CCCC3 (stereo not drawn)	5%	4%	0%	-1%	-1	.	.	.
Cc1cc(OC(C)C(=O)NCC(O)c2ccccc2)c2c3c(c(=O)oc2c1)CCCC3 (stereo not drawn)	-9%	4%	-9%	-5%	8	.	.	.
Cc1ccsc1-c1nc(CSCC(=O)N2CCC3(CC2)OCCO3)c(C)o1	10%	32µM*	?	-4%	2	.	.	.
CC(C)(C)C(=O)C(Oc1ccc(Cl)cc1)n1ccnc1 (stereo not drawn)	.	.	-10%	-27%	?	.	.	.
Nc1ccc2c3c(cccc13)CC2	16%	14µM*	?	-11%	?	.	.	.
O=C(O)c1ccccc1-c1c2cc(Br)c(=O)cc-2oc2[c]([Hg])c(O)c(Br)cc12	.	.	?	?	?	0.76µM*	136%[154 µM]	23µM*
N[C@@H](Cc1ccc(O)cc1)C(=O)O	.	.	30%	4%	1	.	.	.
COc1ccc(/C=C2/C(=O)NC(=O)N(C3CCCCC3)C2=O)cc1CSc1ccccn1	4%	.	?	?	26	142µM*	142µM*	77µM*
CC(=O)Nc1c2sscc-2n(C)c1=O	.	.	-12%	.	-7	.	.	.
COc1ccc(Cn2c(N)c(C(=O)NCc3ccco3)c3nc4ccccc4nc32)cc1	-4%	32µM*	?	-1%	?	.	.	.
Cc1cc(I)ccc1Nc1c(C(=O)NOCC2CC2)cc(F)c(F)c1F	.	.	?	.	0	.	.	.
Cc1cc([C@@H]2CCCN2C)on1	.	.	-1%	.	3	.	.	.
O=c1c2ccccc2nc(N2CCCC2)n1-c1ccc(Cl)cc1	4%	22µM*	?	-10%	6	.	.	.
CN(C)C1C(=O)C(C(N)=O)C(=O)C2(O)C(=O)C3C(=O)c4c(O)cccc4C(C)(O)C3C(O)C12 (stereo not drawn)	.	.	?	-7%	?	.	.	.
CCCCC/C=C\C/C=C\C/C=C\C/C=C\CCCC(=O)NCCCl	.	.	-29%	.	1	.	.	.
C#CC1(O)CCC2C3CCC4=CC(=O)CCC4=C3C=CC21C (stereo not drawn)	.	28µM*	.	.	.	.	.	.
O=C(O)CCn1cc(C=C2C(=O)NC(=S)NC2=O)c(-c2cc3ccccc3oc2=O)n1	1%	4%	11%	14%	?	.	.	.
COC(=O)Cn1cc(/C=C2\C(=O)NC(=O)N(c3ccc(OC)cc3)C2=O)c2ccccc21	10%	.	-28%	?	?	.	.	.
